The target of assay [1] is Rap guanine nucleotide exchange factor 3 (Homo sapiens) (UniProt O95398). Kind of assay: Confirmatory qHTS for agonist of cAMP-regulated guanine nucleotide exchange factor 3 (EPAC1) (AID 1645881). Also: nearly all actives have a fitted effect of over 75% in size. Also: potency is read from the fitted curve at half-maximal effect.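 As to activation: EPAC1 catalysed release of BODIPY-GDP from Rap1B seen as fluorescence loss; 100% = effect of cAMP agonist control.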
Assay [2] has as its target Rap guanine nucleotide exchange factor 4 (Homo sapiens) (UniProt Q8WZA2). The assay can be described thus: Confirmatory qHTS for agonist of cAMP-regulated guanine nucleotide exchange factor 4 (EPAC2) (AID 1645884).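 Also: nucleotide exchange releases bodipy-GDP from Rap1 and this lowers its fluorescence; nearly all actives have a fitted effect of over 65% in size.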 Also: potency is read from the fitted curve at half-maximal effect. As to activation: % is scaled to controls: 0 for no effect and ±100 for the full control effect.
In assay [3] the target is Rap guanine nucleotide exchange factor 3 (Homo sapiens) (UniProt O95398). Kind of assay: Counterscreen qHTS for agonist of cAMP-regulated guanine nucleotide exchange factor 3 (EPAC1) (AID 1645889). Also: nearly all actives have a fitted effect of over 40% in size. Also: potency is read from the fitted curve at half-maximal effect. As to activation: % of control where 0% means no effect. The gist of the method:
(§1)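 Rap1B–BODIPY-GDP (250 nM) with 50 uM GDP; compounds pin-transferred to 9.74 nM–152 uM final (activator) or from 7.32 nM upwards (inhibitor). Fluorescence Ex/Em 480/540 nm read at 5 and 30 min, then after adding cAMP or buffer, at room temperature.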

Assay [4] in a line: qHTS for Inhibitors of the vitamin D receptor (VDR): Hit Validation using a Texas Red Assay (AID 602201). Also: potency is read from the fitted curve at half-maximal effect. The gist of the method:
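Fluorescence polarization with 1.5 uM VDR-LBD, LG19078 and 7 nM Texas Red (final). After 2 hours at ambient temperature, read at Ex 595 nm/Em 615 nm.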

Assay [5] addresses Rap guanine nucleotide exchange factor 3 (Homo sapiens) (UniProt O95398). Kind of assay: Counterscreen qHTS for antagonist of cAMP-regulated guanine nucleotide exchange factor 3 (EPAC1) (AID 1645888).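 Also: fluorescence loss as bound BODIPY-GDP is released from Rap1B; % of control where 0% means no effect.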 The gist of the method: as §1
A short description of assay [6]: qHTS Assay for Inhibitors of Fructose-1,6-bisphosphate Aldolase from Giardia Lamblia: Giardia lamblia growth inhibition (AID 2785). Also: % is scaled to controls: 0 for no effect and ±100 for the full control effect; nearly all actives have a fitted effect of over 70% in size. The method in brief: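 G. lamblia WB trophozoites (100 cells/well) were grown with compound at 37C for 48 h in modified TYI-S-33 medium, pH 7.0. Growth was measured by ATPlite luminescence after 20 min at room temperature.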
Assay [7] can be described thus: qHTS Assay for Inhibitors of Fructose-1,6-bisphosphate Aldolase from Giardia Lamblia: Mammalian cellular toxicity (AID 2786).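 Also: compound exposure lasted 48 h before reading; % is scaled to controls: 0 for no effect and ±100 for the full control effect; nearly all actives have a fitted effect of over 60% in size.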 The method in brief:
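CHO cells seeded at 250 cells/well with pin-tool-added compound, incubated 48 h at 37 °C, 5% CO2. Viability read as ATP content by ATPlite luminescence after 20 min.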

Assay [8] has as its target Tyrosyl-DNA phosphodiesterase 1 (Homo sapiens) (UniProt Q9NUW8). Kind of assay: Confirmation Assay for Inhibitors of Tyrosyl-DNA Phosphodiesterase (TDP1) (AID 489007). Also: potency is read from the fitted curve at half-maximal effect; nearly all actives have a fitted effect of over 40% in size. The note with it: recombinant human TDP1 enzymatic activity, dose-response. The gist of the method: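 Confirmation of primary-screen follow-ups in a qHTS format. Substrate cleavage by Tdp1 (1 nM) of a 3'-phosphotyrosine-FITC, 5'-biotin oligo (15 nM) was monitored as decreased AlphaScreen signal after a 5 min room-temperature reaction.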

The target in assay [9] is Tumor susceptibility gene 101 protein (Homo sapiens) (UniProt Q99816). Kind of assay: qHTS Assay for Iinhibitors of HIV-1 Budding by Blocking the Interaction of PTAP/TSG101: Hit Validation (AID 651600). Also: potency is read from the fitted curve at half-maximal effect; nearly all actives have a fitted effect of over 70% in size. The gist of the method:
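Fluorescence polarization binding assay: Tsg101 binding domain (10 uM final) pre-dispensed with compounds, then FITC-labeled PTAP-motif peptide (50 nM final) added; 20 min at r.t. in HEPES pH 7.5 buffer with NaCl, Tween 20, EDTA, TCEP.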

Assay [10] deals with Phosphoglycerate kinase, glycosomal (Trypanosoma brucei brucei) (UniProt P07378). Kind of assay: qHTS for inhibitors of Phosphogylcerate Kinase: Hit Validation Screen (AID 686980). Also: potency is read from the fitted curve at half-maximal effect; nearly all actives have a fitted effect of over 65% in size. Particulars: TbPGK coupled GAPDH assay, Kinase-Glo luminescence. The gist of the method:
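Luminescent ATP detection (Kinase-Glo Plus) follows a 60-minute room-temperature incubation, with wells lacking PGK as controls. Buffer: 100 mM TEA (pH 7.6), 5 mM MgCl2, 0.01% Tween-20. Coupling enzyme GAPDH (100 nM final) supplies unstable 1,3-BPG in-well.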

The target in assay [11] is DNA polymerase iota (Homo sapiens) (UniProt Q9UNA4). Kind of assay: qHTS for Inhibitors of Polymerase Iota: Confirmatory Assay for Cherry-picked Compounds (AID 720496). Also: potency is read from the fitted curve at half-maximal effect. The note with it: Pol iota primer extension, TAMRA/BHQ fluorescence. The gist of the method:
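Human Pol iota (10 nM) was preincubated 15 min at room temperature with compound, then started with 50 nM TAMRA/BHQ-2 quenched primer-template substrate. Fluorescence (ex 525/em 598 nm) was read at 0 and 10 min.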

The target in assay [12] is Flap endonuclease 1 (Homo sapiens) (UniProt P39748). Kind of assay: qHTS Assay for the Inhibitors of FEN1: Confirmatory Assay for Cherry-picked Compounds (AID 720498). Also: potency is read from the fitted curve at half-maximal effect; nearly all actives have a fitted effect of over 60% in size. The note with it: FEN1 flap cleavage, TAMRA/BHQ2 fluorogenic DNA substrate. The method in brief:
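FEN1 at 10 nM was preincubated with compound for 15 min at room temperature, then 50 nM (final) double-flap DNA substrate was added. TAMRA fluorescence released from the BHQ-2-quenched flap was read at 0 and 15 min (ex 525/em 598 nm).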

The target in assay [13] is Rap guanine nucleotide exchange factor 4 (Homo sapiens) (UniProt Q8WZA2). Kind of assay: Confirmatory qHTS for antagonist of cAMP-regulated guanine nucleotide exchange factor 4 (EPAC2) (AID 1645885). Also: nearly all actives have a fitted effect of over 25% in size. Also: potency is read from the fitted curve at half-maximal effect. As to activity change, negative = inhibition: % is scaled to controls: 0 for no effect and ±100 for the full control effect.
Assay [14] in a line: Confirmation and Secondary Assay for Modulators of Hemoglobin Beta Chain Splicing at IVS2 654 locus (AID 910).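 Also: HeLa cells stably carrying EGFP split by mutant beta-globin IVS2-654 intron; % of control where 0% means no effect.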 The method in brief:
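HeLa cells stably expressing EGFP interrupted by β-globin IVS2-654 intron, seeded overnight in Opti-MEM/2% FCS, then treated 2 days at 37 °C. Restored splicing read as total peak GFP intensity per well by laser scanning cytometry (488 nm excitation, 500–520 nm emission); 500 nM antisense PNA as control.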

Assay [15] is described as follows: Confirmation and Secondary Assay for Modulators of Hemoglobin Beta Chain Splicing at IVS2 705 locus (AID 930).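 Also: HeLa cells stably expressing the EGFP-705 splicing reporter; GFP fluorescence per well restored by corrected splicing of the IVS2-705 intron in EGFP; % of control where 0% means no effect.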 The method in brief: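 Stable HeLa line with EGFP disrupted by mutant beta-globin intron 2 (705). Overnight attachment, then 2 days of compound at 37C, 5% CO2. Signal: peak GFP intensity summed over objects 5-250 µm.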
A short description of assay [16]: AP1 Signaling Pathway (AID 357; active = well fitted curve in either direction with a large enough effect, not every such curve was filed as active;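 also: ME-180 reporter cells stimulated with EGF at its EC50 level; % is scaled to controls: 0 for no effect and ±100 for the full control effect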). Particulars: ME-180 AP-1-bla reporter, EGF-induced, beta-lactamase ratio, 5 h; at 7.69 µM (top of the series) unless noted. The method in brief: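 Modulation of EGF-driven AP-1 transcription was assessed with a beta-lactamase reporter in ME-180 cells. Compound and EC50 EGF were co-incubated 5 hours at 37 °C before 2.5-hour CCF4 loading at room temperature and dual-emission reading.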

Assay [17] in a line: Stat Signaling Pathway (AID 446; active = well fitted curve in either direction with a large enough effect, not every such curve was filed as active;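 also: ME-180 cervical cancer cells given 40 pM IL-6 alongside compound; SIE-controlled beta-lactamase reporter measured as 460/530 nm FRET emission ratio; % is scaled to controls: 0 for no effect and ±100 for the full control effect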). The method in brief: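 ME-180 cells carrying a SIE-driven beta-lactamase reporter are stimulated with 40 pM IL-6 for 5 h at 37C in the presence of compound. The 460/530 nm FRET substrate ratio is read after 2.5 h at RT. Data are normalised to 300 pM IL-6 and to 125 nM JAK inhibitor controls.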
For assay [18], the target named is Glucocorticoid receptor (Homo sapiens) (UniProt P04150). Kind of assay: GR-GFP Redistribution (AID 450;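 active = compounds whose dose series gives a full or clear partial fitted curve of increased nuclear translocation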; also: potency is read from the fitted curve at half-maximal effect). Particulars: U2OS GR-GFP nuclear translocation, laser cytometry, 2 h.

The structures appear in SMILES notation. Values without a mark were called inactive. Inconclusive results are not listed. The list shows a part of the results. Activity calls are given as the source filed them. Unless noted, calls follow the shape of the dose curve; as a rule, active = well fitted curve in the direction sought with a large enough effect; inconclusive = small, poorly fitted or top-dose-only effect, or another doubt; inactive = no such curve, though single readings can be large; an effect the other way counts as inactive or inconclusive.

Chain of Rap guanine nucleotide exchange factor 3 (Homo sapiens) (O95398 whole entry, looked up): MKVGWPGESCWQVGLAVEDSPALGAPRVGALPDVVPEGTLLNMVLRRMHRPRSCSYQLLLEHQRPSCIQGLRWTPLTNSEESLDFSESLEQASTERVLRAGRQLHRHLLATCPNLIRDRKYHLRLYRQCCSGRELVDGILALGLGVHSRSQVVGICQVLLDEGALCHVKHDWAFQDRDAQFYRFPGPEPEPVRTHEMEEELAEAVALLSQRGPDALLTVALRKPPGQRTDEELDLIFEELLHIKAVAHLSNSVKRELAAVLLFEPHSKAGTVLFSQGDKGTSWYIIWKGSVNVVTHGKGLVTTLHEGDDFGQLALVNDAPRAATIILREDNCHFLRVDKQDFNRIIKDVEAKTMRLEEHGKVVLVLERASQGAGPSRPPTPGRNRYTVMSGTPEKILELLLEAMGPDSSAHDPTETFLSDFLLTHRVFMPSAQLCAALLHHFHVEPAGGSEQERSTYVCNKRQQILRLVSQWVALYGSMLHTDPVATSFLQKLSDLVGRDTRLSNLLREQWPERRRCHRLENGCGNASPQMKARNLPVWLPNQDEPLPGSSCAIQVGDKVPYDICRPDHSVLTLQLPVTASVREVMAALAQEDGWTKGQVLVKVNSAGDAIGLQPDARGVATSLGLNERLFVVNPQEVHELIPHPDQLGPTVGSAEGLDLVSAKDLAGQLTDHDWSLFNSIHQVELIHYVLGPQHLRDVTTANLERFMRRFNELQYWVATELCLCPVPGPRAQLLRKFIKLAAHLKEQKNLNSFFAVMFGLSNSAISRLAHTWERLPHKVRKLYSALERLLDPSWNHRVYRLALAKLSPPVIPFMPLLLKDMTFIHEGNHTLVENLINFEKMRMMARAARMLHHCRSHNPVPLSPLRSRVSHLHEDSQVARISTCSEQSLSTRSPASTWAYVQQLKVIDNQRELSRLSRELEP
Chain of Rap guanine nucleotide exchange factor 4 (Homo sapiens) (Q8WZA2 whole entry, looked up): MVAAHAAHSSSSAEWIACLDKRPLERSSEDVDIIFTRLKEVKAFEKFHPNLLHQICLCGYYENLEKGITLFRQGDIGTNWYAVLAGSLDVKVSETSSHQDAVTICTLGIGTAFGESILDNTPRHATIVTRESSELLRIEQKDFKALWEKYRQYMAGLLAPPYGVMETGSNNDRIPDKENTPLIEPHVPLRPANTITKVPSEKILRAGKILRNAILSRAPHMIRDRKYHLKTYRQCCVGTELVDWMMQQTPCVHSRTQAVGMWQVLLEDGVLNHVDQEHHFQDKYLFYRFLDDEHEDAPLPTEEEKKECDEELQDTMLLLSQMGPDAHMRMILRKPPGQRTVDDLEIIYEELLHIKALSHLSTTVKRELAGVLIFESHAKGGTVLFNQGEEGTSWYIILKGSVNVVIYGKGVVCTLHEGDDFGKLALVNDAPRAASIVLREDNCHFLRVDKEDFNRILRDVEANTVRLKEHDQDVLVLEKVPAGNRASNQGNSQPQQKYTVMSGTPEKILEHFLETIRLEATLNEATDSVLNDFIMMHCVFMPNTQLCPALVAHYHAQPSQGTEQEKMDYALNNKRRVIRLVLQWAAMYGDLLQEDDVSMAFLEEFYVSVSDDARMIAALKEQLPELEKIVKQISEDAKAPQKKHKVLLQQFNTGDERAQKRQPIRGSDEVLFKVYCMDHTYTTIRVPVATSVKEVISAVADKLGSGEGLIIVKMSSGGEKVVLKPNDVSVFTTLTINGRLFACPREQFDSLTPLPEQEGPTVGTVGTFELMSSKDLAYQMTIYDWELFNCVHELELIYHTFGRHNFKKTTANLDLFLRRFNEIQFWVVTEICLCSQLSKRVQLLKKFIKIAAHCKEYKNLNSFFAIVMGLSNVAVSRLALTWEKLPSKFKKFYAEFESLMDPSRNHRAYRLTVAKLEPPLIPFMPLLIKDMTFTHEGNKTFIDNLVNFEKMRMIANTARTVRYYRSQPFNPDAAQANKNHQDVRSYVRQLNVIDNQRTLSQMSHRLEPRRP
Chain of Tyrosyl-DNA phosphodiesterase 1 (Homo sapiens) (Q9NUW8 whole entry, looked up): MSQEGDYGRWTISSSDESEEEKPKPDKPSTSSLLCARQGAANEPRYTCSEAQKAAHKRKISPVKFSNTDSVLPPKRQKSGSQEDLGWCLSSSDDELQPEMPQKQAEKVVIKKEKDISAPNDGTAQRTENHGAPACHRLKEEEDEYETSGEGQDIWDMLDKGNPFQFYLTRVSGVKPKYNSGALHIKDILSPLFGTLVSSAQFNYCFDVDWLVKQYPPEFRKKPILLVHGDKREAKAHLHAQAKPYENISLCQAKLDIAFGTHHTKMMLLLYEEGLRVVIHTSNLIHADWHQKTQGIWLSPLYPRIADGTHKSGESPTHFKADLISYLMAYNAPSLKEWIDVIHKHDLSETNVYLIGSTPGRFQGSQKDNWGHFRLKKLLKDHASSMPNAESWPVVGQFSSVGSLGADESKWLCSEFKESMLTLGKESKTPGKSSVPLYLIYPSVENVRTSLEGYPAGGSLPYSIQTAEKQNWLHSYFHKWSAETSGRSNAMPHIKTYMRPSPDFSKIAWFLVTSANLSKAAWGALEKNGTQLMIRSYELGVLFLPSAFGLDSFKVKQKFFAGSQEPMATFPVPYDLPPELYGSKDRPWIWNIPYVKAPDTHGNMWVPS
Chain of Tumor susceptibility gene 101 protein (Homo sapiens) (Q99816 whole entry, looked up, the tested form may be a part): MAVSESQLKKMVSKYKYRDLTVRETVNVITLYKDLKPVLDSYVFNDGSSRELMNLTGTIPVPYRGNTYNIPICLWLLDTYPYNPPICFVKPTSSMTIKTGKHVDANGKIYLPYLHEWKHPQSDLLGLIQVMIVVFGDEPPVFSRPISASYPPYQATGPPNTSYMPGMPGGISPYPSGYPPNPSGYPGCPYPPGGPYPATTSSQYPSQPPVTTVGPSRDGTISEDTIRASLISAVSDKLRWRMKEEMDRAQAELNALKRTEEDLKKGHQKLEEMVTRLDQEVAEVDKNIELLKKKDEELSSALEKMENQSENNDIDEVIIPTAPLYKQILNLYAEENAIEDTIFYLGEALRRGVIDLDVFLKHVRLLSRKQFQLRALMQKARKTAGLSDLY
Chain of Glucocorticoid receptor (Homo sapiens) (P04150 whole entry, looked up): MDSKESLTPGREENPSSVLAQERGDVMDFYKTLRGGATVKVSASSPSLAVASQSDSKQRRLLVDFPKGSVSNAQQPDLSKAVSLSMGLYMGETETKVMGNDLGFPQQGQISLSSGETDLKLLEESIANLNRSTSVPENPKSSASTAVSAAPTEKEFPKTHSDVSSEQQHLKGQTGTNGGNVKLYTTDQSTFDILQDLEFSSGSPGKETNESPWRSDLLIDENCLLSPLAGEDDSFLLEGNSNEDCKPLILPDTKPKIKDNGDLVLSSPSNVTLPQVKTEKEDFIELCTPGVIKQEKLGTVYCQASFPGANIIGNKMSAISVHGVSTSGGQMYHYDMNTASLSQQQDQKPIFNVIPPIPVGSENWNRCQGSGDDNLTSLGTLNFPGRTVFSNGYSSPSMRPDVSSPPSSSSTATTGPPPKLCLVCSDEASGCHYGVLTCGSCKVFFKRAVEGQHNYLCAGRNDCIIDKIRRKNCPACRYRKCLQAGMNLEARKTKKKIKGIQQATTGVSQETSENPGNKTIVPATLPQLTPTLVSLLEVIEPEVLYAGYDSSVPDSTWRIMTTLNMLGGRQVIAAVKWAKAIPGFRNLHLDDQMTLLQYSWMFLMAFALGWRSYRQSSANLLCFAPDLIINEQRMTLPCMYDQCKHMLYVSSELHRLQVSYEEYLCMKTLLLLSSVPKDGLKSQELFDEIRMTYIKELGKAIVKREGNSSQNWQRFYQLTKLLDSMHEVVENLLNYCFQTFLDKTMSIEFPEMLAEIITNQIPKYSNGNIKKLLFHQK
Chain of DNA polymerase iota (Homo sapiens) (Q9UNA4 whole entry, looked up): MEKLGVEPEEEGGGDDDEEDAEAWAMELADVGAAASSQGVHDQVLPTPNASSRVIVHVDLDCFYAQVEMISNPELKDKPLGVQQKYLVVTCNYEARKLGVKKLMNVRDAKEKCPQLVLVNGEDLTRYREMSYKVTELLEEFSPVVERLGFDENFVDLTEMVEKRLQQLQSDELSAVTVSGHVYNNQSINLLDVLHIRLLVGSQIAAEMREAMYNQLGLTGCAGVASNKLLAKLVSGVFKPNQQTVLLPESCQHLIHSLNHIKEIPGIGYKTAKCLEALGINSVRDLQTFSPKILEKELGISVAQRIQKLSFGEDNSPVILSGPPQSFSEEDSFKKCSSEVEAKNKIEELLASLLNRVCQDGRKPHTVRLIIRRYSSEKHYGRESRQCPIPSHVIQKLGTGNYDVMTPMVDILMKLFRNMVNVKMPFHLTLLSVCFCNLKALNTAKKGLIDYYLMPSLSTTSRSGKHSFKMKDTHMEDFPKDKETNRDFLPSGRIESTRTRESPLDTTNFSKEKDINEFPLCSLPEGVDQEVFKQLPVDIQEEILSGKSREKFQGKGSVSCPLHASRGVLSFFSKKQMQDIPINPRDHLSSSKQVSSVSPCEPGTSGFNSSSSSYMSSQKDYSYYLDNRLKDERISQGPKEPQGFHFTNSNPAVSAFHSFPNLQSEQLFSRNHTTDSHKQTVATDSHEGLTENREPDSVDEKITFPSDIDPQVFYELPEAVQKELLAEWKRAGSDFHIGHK
Chain of Flap endonuclease 1 (Homo sapiens) (P39748 whole entry, looked up): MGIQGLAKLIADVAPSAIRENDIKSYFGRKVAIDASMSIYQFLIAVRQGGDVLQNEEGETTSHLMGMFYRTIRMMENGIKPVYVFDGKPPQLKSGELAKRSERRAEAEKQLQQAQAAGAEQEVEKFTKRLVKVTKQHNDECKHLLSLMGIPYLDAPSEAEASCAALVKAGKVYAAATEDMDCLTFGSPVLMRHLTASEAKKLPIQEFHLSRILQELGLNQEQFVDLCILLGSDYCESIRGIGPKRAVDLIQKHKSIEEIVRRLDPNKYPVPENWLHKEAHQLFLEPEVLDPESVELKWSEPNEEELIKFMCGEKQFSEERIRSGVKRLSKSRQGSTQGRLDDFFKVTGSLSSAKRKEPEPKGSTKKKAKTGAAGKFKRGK

On to `Cc1ccc(C)c(-c2csc(N)c2C(=O)OC(C)C)c1`, for which the Potency entry in assay [1] is “inactive”. Also, the activation in [2] is 7.03% [at 17.1 µM, percent relative to cAMP agonist control]; in [3], 30% [at 30.8 µM].

`O=C(NC1(O)C(=O)c2ccccc2C1=O)c1c(Cl)cccc1Cl`: in assay [4], the Potency is 3.98 µM (active). The Potency entry in assay [1], in assay [2] and in assay [5] was “inactive” in each case.

As for `O=C(Nc1ncccc1O)c1c(O)c2ccccc2[nH]c1=O`, the Potency result in [1] and in assay [3] was “inactive” throughout. Moreover, the Potency in assay [2] was 100 µM (active).

`Nc1ccc2nc3c(=O)[nH]c(=S)[nH]c3nc2c1`: the call in [6] and in assay [7] was inactive. Moreover, the Potency in assay [8] is 39.8 µM (active); in [9] it was 18.3 µM (active); in [10] it was 16.3 µM (active); in [11], 33.6 µM (active); in assay [12] it was 67.5 µM (active); in assay [1] it was 79.4 µM (active). Besides, the Potency in assay [2] was 100 µM (active); in assay [3] it was 44.7 µM (active). Besides, the Potency entry in assay [5] is “inactive”.

Take `COc1cc(/C=C/[N+](=O)[O-])ccc1OCc1cccc(C(=O)O)c1`: the Potency in assay [8] is 79.4 µM (active). Moreover, the Potency result in assay [1], in [2], in assay [5] and in assay [3] was “inactive” in each case.

Turning to `CCCCn1c(=O)[nH]c(=O)c2c1nc(-c1ccccc1F)n2Cc1ccccc1OC`, the Potency result in assay [1], in assay [2], in [5] and in assay [3] was “inactive” each time.

Regarding `CCOC(=O)C1=C(N)Oc2ccc3ccccc3c2C1c1ccc(O)cc1` (stereo not drawn), the Potency entry in assay [1], in [2], in assay [5] and in [3] was “inactive” in each case.

Regarding `COc1ccccc1NS(=O)(=O)c1ccc2ccccc2c1`, the Potency entry in assay [1] is “inactive”. The activation in [2] was 0% [at 17.1 µM, percent relative to cAMP agonist control]; in [3], 16.4% [at 30.8 µM].

`O=S(=O)(c1cc(C(F)(F)F)ccc1Cl)N1CCN(c2ncnc3ccccc23)CC1`: the Potency entry in assay [1], in assay [2] and in assay [3] was “inactive” throughout.

On to `CCOc1ccc(C(=O)CCN2CCCCCC2)cc1`, for which the Potency entry in assay [1], in assay [2] and in [3] was “inactive” each time.

In the case of `Cc1ccc(O)c(CNc2ccc(S(=O)(=O)Nc3nccs3)cc2)c1`, the Potency result in [1] was “inactive”. Also, the activation is -10.4% [at 17.1 µM, percent relative to cAMP agonist control] in assay [2] and 19.2% [at 30.8 µM] in assay [3]. In addition, the activity change, negative = inhibition in assay [5] is 1.37% [at 30.8 µM].

In the case of `CCCOP(=O)(OCCC)C(Nc1cccc(C(F)(F)F)c1)c1ccc(C)cc1` (stereo not drawn), the Potency entry in assay [1], in [2] and in assay [3] was “inactive” in each case.

`N/C(CSc1nc(-c2ccccc2)c(-c2ccccc2)o1)=N\O`: the Potency entry in assay [1] and in assay [5] was “inactive” throughout. In assay [13], the Potency is 16.9 µM (active).

On to `CC(Nc1ccc(Cl)cc1)c1cc(Cl)ccc1O` (stereo not drawn), for which the Potency entry in [1], in assay [2] and in assay [3] was “inactive” each time.

As to `C#Cc1ccc([C@H]2C=C(C(=O)NCc3ccccc3)O[C@@H](OCC)[C@@H]2CCCO)cc1`, the Potency result in assay [1] and in assay [5] was “inactive” each time. Further, in assay [13], the Potency is 37.9 µM (active).

On to `CN1C(=O)/C(=C2/C=Cc3ccccc3N2CCCS(=O)(=O)O)SC1=S`, for which the Potency entry in assay [1], in assay [2] and in [3] was “inactive” in each case.

Consider `CCOC(=O)Nc1cc2c(c(N)n1)N=C(c1ccccc1)CN2`, for which the Potency entry in assay [1], in assay [13] and in assay [5] was “inactive” each time.

For `COc1ccc(CN(C)C(=O)c2ccc(OCC(=O)Nc3cccc(C(F)(F)F)c3)c(OC)c2)c(OC)c1`, the Potency result in [1], in [2] and in assay [3] was “inactive” throughout.

As for `COc1ccc(C(=O)NCCn2cc(SCc3cccc(F)c3)c3ccccc32)cc1OC`, the Potency result in [1], in [13] and in [5] was “inactive” each time.

`COc1ccc(CCC(=O)N(C)CC(=O)Nc2ccc(Cl)c(C(F)(F)F)c2)cc1`: the Potency result in [1], in assay [2] and in [3] was “inactive” throughout.

For `CCCCC[C@@H](C)N1C[C@H](COCc2ccccc2)Oc2cc(N3CC[C@H](N(C)C)C3)ccc2S1(=O)=O`, the Potency entry in assay [1], in assay [2] and in [3] was “inactive” each time.

With `COc1ccc2c(c1)OCC(Cc1ccc(OC)c(OC)c1)C2=O` (stereo not drawn), the Potency entry in assay [14], in assay [15], in assay [1] and in [2] was “inactive” in each case.

Regarding `COC(=O)C1CCN(c2nc3ccccc3nc2C(C#N)C(=O)NCCc2ccccc2)CC1` (stereo not drawn), the activity change, negative = inhibition in assay [16] was -19.5% [at 17.2 µM]. The compound was classed as inactive in [17]. The Potency in assay [18] was greater than 20.6 µM. Moreover, the Potency result in assay [1], in assay [2] and in [3] was “inactive” throughout.

With `Cc1ccc(S(=O)(=O)N2CCOCC2)cc1NC(=O)COC(=O)CCOc1ccc(C(C)(C)C)cc1`, the Potency result in [1], in [2] and in [3] was “inactive” in each case.

As to `Cc1ccccc1C1(O)c2ccccc2-c2ccccc21`, the Potency result in assay [1], in assay [13] and in assay [5] was “inactive” throughout.

The record behind these values is PubChem BioAssay (NCATS).
